Among the test systems are NCI-H23 lung; NCI-H226 lung; NCI-H322M lung; HOP-62 NSCLC; NCI-H460 lung; HOP-92 NSCLC; NCI-H522 lung; A549/ATCC NSCLC; 786-0 renal; COLO 205 colon; DU-145 prostate; K-562 leukemia; MALME-3M melanoma; MDA-MB-231 breast; RXF 393 renal; SF-268 CNS; SF-295 CNS; SF-539 CNS; UACC-257 melanoma; M14 melanoma.
Holding throughout (assay): NCI-60 one-dose screen, 48 h (100 = growth as untreated, 0 = no growth, -100 = all killed)
Holding throughout (conditions): 10 µM unless noted

About 83,000 compounds went through this panel and 20% of them were active in at least one assay; those are over-represented in the sample as a whole.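 In brief: 96-well plates, 48 h treatment, single concentration, percent growth endpoint.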 Unmarked numbers belong to inactive results. Active and inactive are the calls of the source. How the source made its calls: active means growth percent below 10; inactive means the rest.

Experimental findings from PubChem BioAssay (NCI) are described below.

In the case of `CCC(C)(C)C(=O)O[C@H]1C[C@@H](C)C=C2C=C[C@H](C)[C@H](CC[C@@H]3CC(SCCN)CC(=O)O3)[C@H]21` (stereo not given in full), the growth in the assay with NCI-H23 lung was 98.2%; with NCI-H226 lung, 98.3%; in the assay on NCI-H322M lung it was 97.4%; with HOP-62 NSCLC, 98.9%; with NCI-H460 lung, 107%; in the assay on HOP-92 NSCLC, 34.6%. In addition, the growth in the assay with NCI-H522 lung was 65.4%; in the assay on A549/ATCC NSCLC it was 75.7%; with 786-0 renal it was 102%; with COLO 205 colon, 82.8%; with DU-145 prostate it was 98.7%; in the assay on K-562 leukemia it was 51.2%. The growth with MALME-3M melanoma was 86.2%; with MDA-MB-231 breast, 88.7%; in the assay with RXF 393 renal it was 86.8%; in the assay with SF-268 CNS, 96.3%; with SF-295 CNS, 106%; in the assay on SF-539 CNS, 76.2%. In addition, the growth in the assay with UACC-257 melanoma is 78%; in the assay on M14 melanoma it was 60.1%.

Consider `O=C1Nc2ccccc2/C1=C/c1cccn1CCCCn1c2ccccc2c(=O)c2ccccc21`, for which the growth with NCI-H23 lung is 77.4%; with NCI-H226 lung, 75.2%; in the assay on NCI-H322M lung, 101%; in the assay on HOP-62 NSCLC, 77.4%; in the assay with NCI-H460 lung, 93.7%; with HOP-92 NSCLC, 59.5%. Further, the growth with NCI-H522 lung was 68.4%; in the assay on A549/ATCC NSCLC, 86.3%; with 786-0 renal, 97%; with COLO 205 colon it was 69.8%; in the assay with DU-145 prostate, 94.2%; with K-562 leukemia, 59.5%. The growth in the assay with MALME-3M melanoma was 91.9%; with MDA-MB-231 breast, 64.7%; in the assay with RXF 393 renal, 88.1%; in the assay on SF-268 CNS it was 83.1%; in the assay on SF-295 CNS, 101%; with SF-539 CNS, 93%. Also, the values for the growth in the assay on UACC-257 melanoma and in the assay with M14 melanoma were 105% and 85.1%, respectively.

With `N#Cc1c(-c2ccccc2)cc(-c2ccc(Nc3nc(Nc4ccc(Cl)cc4)nc(Nc4ccc(Cl)cc4)n3)cc2)nc1N`, the growth in the assay on NCI-H23 lung was 39.2%; with NCI-H226 lung it was -23.4% (active); in the assay with NCI-H322M lung, 87%; in the assay on HOP-62 NSCLC, 99%; in the assay on NCI-H460 lung, 48.2%; in the assay on HOP-92 NSCLC, -72.5% (active). The growth in the assay on NCI-H522 lung is 80.7%; in the assay on A549/ATCC NSCLC it was 28.8%; in the assay on 786-0 renal, 46.7%; with COLO 205 colon, -25.3% (active); with DU-145 prostate, 34%; with K-562 leukemia, 32.6%. Also, the growth was -68.1% (active) in the assay with MALME-3M melanoma; -31.2% (active) in the assay on MDA-MB-231 breast; -44.5% (active) with RXF 393 renal; 51.9% in the assay with SF-268 CNS; 75.5% in the assay with SF-295 CNS; -53.9% (active) in the assay with SF-539 CNS. Besides, the growth in the assay with UACC-257 melanoma is -12.1% (active); in the assay with M14 melanoma, 2% (active).

For the molecule `CC(C)(C)CC(C)(C)NC(=O)Nc1ncccc1OCc1ccccc1`, the growth with NCI-H23 lung was 86.4%; in the assay with NCI-H226 lung, 91.6%; in the assay on NCI-H322M lung, 86.3%; in the assay on HOP-62 NSCLC, 97.1%; in the assay with NCI-H460 lung, 106%; with HOP-92 NSCLC, 87.7%. Moreover, the growth in the assay with NCI-H522 lung was 70.7%; in the assay on A549/ATCC NSCLC it was 89.8%; in the assay on 786-0 renal, 98.5%; in the assay on COLO 205 colon, 105%; in the assay on DU-145 prostate, 97.1%; with K-562 leukemia, 89.3%. The growth in the assay with MALME-3M melanoma is 91.8%; in the assay with MDA-MB-231 breast it was 96.9%; in the assay with RXF 393 renal, 116%; in the assay on SF-268 CNS it was 93.1%; in the assay on SF-295 CNS it was 88.3%; with SF-539 CNS, 102%. Moreover, the growth is 85.8% in the assay on UACC-257 melanoma and 103% in the assay on M14 melanoma.

Regarding `O=C(/C=C/c1ccco1)Nc1ncc(Cc2cccc(C(F)(F)F)c2)s1`, the growth was 22.4% in the assay with NCI-H23 lung; 33.2% in the assay with NCI-H226 lung; 30.4% with NCI-H322M lung; 1.31% (active) in the assay with HOP-62 NSCLC; -0.329% (active) in the assay with NCI-H460 lung; 64.3% in the assay with HOP-92 NSCLC. Moreover, the growth is -15% (active) in the assay with NCI-H522 lung; 11.6% with A549/ATCC NSCLC; 12.6% in the assay on 786-0 renal; -47.5% (active) in the assay with COLO 205 colon; 10.5% in the assay with DU-145 prostate; 4.59% (active) in the assay on K-562 leukemia. For the same molecule, the growth with MALME-3M melanoma is 5.43% (active); with MDA-MB-231 breast, 25.5%; in the assay with RXF 393 renal it was -8.57% (active); in the assay with SF-268 CNS it was 33.2%; in the assay with SF-295 CNS, -20.5% (active); with SF-539 CNS it was -39.8% (active). The growth was 25.4% in the assay with UACC-257 melanoma and -10.2% (active) in the assay with M14 melanoma.

Take `COc1cc(/C=C2/C=C(c3ccccc3)N(CCc3ccc(S(N)(=O)=O)cc3)C2=O)cc(OC)c1OC`: the growth is 103% in the assay with NCI-H23 lung; 94.6% in the assay with NCI-H226 lung; 100% with NCI-H322M lung; 94% in the assay on HOP-62 NSCLC; 105% with NCI-H460 lung; 41.9% in the assay with HOP-92 NSCLC. The growth in the assay with NCI-H522 lung is 81.3%; in the assay with A549/ATCC NSCLC, 86.4%; in the assay with 786-0 renal it was 85.5%; with COLO 205 colon it was 108%; with DU-145 prostate, 109%; with K-562 leukemia, 93.6%. The growth is 84.2% in the assay with MALME-3M melanoma; 96.8% with MDA-MB-231 breast; 96.1% in the assay on RXF 393 renal; 107% in the assay with SF-268 CNS; 99.2% in the assay with SF-295 CNS; 101% with SF-539 CNS. Further, the figures for the growth with UACC-257 melanoma and with M14 melanoma were 84% and 89.8%, respectively.

In the case of `O=C(CSC(=S)n1cnnc1)NC(=O)c1ccccc1`, the growth in the assay on NCI-H23 lung is 102%; with NCI-H226 lung, 100%; with NCI-H322M lung, 103%; with HOP-62 NSCLC, 106%; in the assay with NCI-H460 lung, 112%; with HOP-92 NSCLC, 101%. Besides, the growth in the assay on NCI-H522 lung is 92.4%; in the assay on A549/ATCC NSCLC, 114%; in the assay on 786-0 renal, 104%; in the assay on COLO 205 colon it was 119%; in the assay with DU-145 prostate it was 105%; in the assay on K-562 leukemia, 89.8%. Besides, the growth is 98.4% with MALME-3M melanoma; 112% in the assay on MDA-MB-231 breast; 120% in the assay on RXF 393 renal; 98.6% in the assay with SF-268 CNS; 106% in the assay with SF-295 CNS; 100% with SF-539 CNS. Moreover, the figures for the growth in the assay with UACC-257 melanoma and in the assay on M14 melanoma were 113% and 98.1%, respectively.
